Assay outcomes as filed in PubChem.
Most compounds without a hit are left out; they make up all but 5.7% or so of the library.
Gal4-VP16 FLuc – inhibits Gal4-VP16 luciferase reporter, ROR gamma counter-screen; Drosophila S2 Gal4-VP16 UAS-luciferase, luminescence, 20 h; Potency, µM (series often up to 53.6 µM), for the others: at the top dose activity, negative = inhibition, actives largely listed as inhibitors; hit rate 3.5% among 310,000;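 note: Gal4-VP16 expression switched on by copper sulfate through the metallothionein promoter; nearly all actives have a fitted effect of over 50% in size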
RORgamma inh – blocks mouse ROR gamma transcriptional activity; P51450; Drosophila S2 Gal4-RORgamma UAS-luciferase reporter, 20 h; Potency, µM (doses to about 53.6 µM), for the others: at the highest dose activity change, negative = inhibition, usual class: inhibitors; hit rate 5.4% among 310,000; note: nearly all actives have a fitted effect of over 60% in size
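Compounds are pin-transferred onto Drosophila Schneider cells expressing a copper-inducible Gal4–ROR gamma transactivation domain fusion. After 1 hr, copper sulfate is added to 700 uM final; luciferase is read 20 hr later.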
NPSR antagonist – blocks cAMP signaling of the human neuropeptide S receptor; Q6W5P4; CHO-NPSR cells, cAMP TR-FRET, antagonist mode; Potency, µM (titrated, usually from 38.3 µM), without a hit: at the top dose activity change, negative = inhibition, hits mostly inhibitors; hit rate 1% among 220,000; note: nearly all actives have a fitted effect of over 50% in size
B2AR arrestin – agonists driving beta-arrestin recruitment to human beta2-adrenergic receptor | Potency, µM (top dose mostly 46.1 µM), without a hit: at the top dose activation, hits mostly activators | hit rate 0.02% among 330,000 | beta-arrestin recruitment to beta2AR, cell-based reporter;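 note: 0% = DMSO controls and full agonism = EC100 isoproterenol or metaproterenol; nearly all actives have a fitted effect of over 65% in size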
Target sequence (P07550 whole entry, looked up): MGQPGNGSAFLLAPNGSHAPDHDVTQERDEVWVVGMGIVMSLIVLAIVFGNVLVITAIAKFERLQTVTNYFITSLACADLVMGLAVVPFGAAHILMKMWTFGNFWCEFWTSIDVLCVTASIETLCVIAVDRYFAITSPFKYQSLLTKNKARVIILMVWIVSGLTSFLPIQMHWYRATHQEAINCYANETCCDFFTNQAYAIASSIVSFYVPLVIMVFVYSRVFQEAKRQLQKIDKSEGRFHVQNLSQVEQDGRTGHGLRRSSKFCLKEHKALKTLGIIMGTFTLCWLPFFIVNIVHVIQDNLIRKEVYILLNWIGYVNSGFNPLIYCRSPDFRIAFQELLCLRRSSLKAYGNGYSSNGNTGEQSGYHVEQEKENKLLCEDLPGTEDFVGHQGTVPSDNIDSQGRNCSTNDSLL
* = called active by the depositor; u = inconclusive; x = no result given; [ ] = remark or other dose. Calls come from the whole dose curve; as a rule, active = well fitted curve in the direction sought with a large enough effect; inconclusive = small, poorly fitted or top-dose-only effect, or another doubt; inactive = no such curve, though single readings can be large; an effect the other way counts as inactive or inconclusive. Unless noted, % is set by controls: 0 for no effect and ±100 for the full control effect; potency is the fitted concentration of half-maximal effect.

SMILES	Gal4-VP16 FLuc	RORgamma inh	NPSR antagonist	B2AR arrestin
CCSCc1nc2ccccn2c1Br	5.5%	-8.2%	3.3%	-0.2%
O=C(O)c1cccc(Cl)c1Cl	2.0%	-0.8%	x	x
CN(Cc1ncc[nH]1)Cc1cn(-c2ccccc2)nc1-c1ccc2c(c1)OCO2	-1.7%	-18.9%	-5.7%	-0.6%
CCC(C)C1NC(=S)N(Cc2ccccc2)C1=O (stereo not given)	u	10µM*	-0.1%[46.1 µM]	-0.4%
COc1cc(C(C(=O)Nc2c(C)cccc2C)N(C)C(=O)c2ccc(-n3cnnn3)cc2)ccc1O (stereo not given)	-1.3%	11.2%	-1.3%	-0.1%
Cc1cc(Cl)ccc1OCc1cn2cccnc2n1	u	3.4%	-3.3%	0.1%
CN(C)S(=O)(=O)c1cccc(NC(=S)N2CCc3ccccc32)c1	u	14.1µM*	-11.1%	-0.7%
COC(=O)CCNC(=O)CCc1ccc(S(=O)(=O)N2CCCCCC2)cc1	x	x	x	-1.6%
CCC(=O)NC(c1cccs1)c1ccc2cccnc2c1O (stereo not given)	1.12µM*	0.501µM*	u	12.6µM*
COC(=O)c1ccccc1S(=O)(=O)NNC(=O)Nc1ccccc1	u	11.2µM*	x	-1.2%
CC(C)(N=NC(C)(C)C(=N)N)C(=N)N	-13.7%	-10.6%	x	x
Cc1ccc2c(C)nc(SC(C(=O)c3ccccc3)c3ccccc3)nc2c1 (stereo not given)	20µM*	u	-19.2%[46.1 µM]	-0.5%
O=[N+]([O-])c1ccc(O)c(/C=N/Nc2nc3ccccc3[nH]2)c1	5.62µM*	6.31µM*	-15.8%	-0.8%
COC(=O)C1=C(C)N(Cc2ccco2)C(=O)C1	21.5%	10µM*	-4.2%[46.1 µM]	0.3%
COC(=O)C1=CO[C@@H](C)[C@@H]2CN3CCc4c([nH]c5ccccc45)[C@@H]3C[C@H]12	-11.7%	18.1%	x	x
c1ccc(-c2ccccc2-c2nc(-c3ccncc3)no2)cc1	u	8.91µM*	-25.9%[46.1 µM]	0.1%
COC1OC(CO)C(OC2OC(C(=O)O)C(OC3OC(COS(=O)(=O)O)C(OC4OC(C(=O)O)C(OC5OC(CO)C(OC6OC(C(=O)O)C(OC7OC(COS(=O)(=O)O)C(OC8OC(C(=O)O)=C[C@H](O)C8OS(=O)(=O)O)C(O)C7NC(C)=O)[C@@H](O)C6O)C(O)C5NC(C)=O)[C@@H](O)C4O)C(O)C3NC(C)=O)[C@@H](O)C2O)C(O)C1NC(C)=O (stereo not given in full)	3.2%	-2.3%	x	x
CC1(C(=O)Nc2nnc(SCc3ccccc3)s2)Cc2ccccc2C(=O)O1 (stereo not given)	-11.0%	10µM*	-5.3%[46.1 µM]	-0.3%
Cc1cccc(NC(=O)c2nc[nH]c2C(=O)Nc2ccccc2[N+](=O)[O-])c1	5.62µM*	4.47µM*	-4.9%	0.1%
CCN(CC)P(=O)(Nc1ccccc1Br)c1ccc(N(C)C)cc1NC(=O)c1ccco1 (stereo not given)	-3.7%	32.1%	7.94µM*	-0.5%
CCCCN=C1NN=C(c2ccc(C)c(C)c2)CS1	12.6µM*	7.08µM*	-12.6%	7.4%
CC(C)CC1NC(=S)N(Cc2ccccc2)C1=O (stereo not given)	-16.3%	u	-2.7%	-1.4%
O=C(c1cnccn1)N1CCC2(CC1)CCN(c1ncccn1)CC2	2.3%	15.3%	x	x
O=C(CCN1C(=O)c2ccccc2C1=O)Nc1ccc(-c2nc3ccccc3s2)cc1	-12.7%	-2.6%	7.1%[46.1 µM]	0.1%
CCOc1ccc(NC(=O)c2ccco2)cc1	x	-9.3%[0.365 µM]	-8.2%[46.1 µM]	0.0%
SMILES	Gal4-VP16 FLuc	RORgamma inh	NPSR antagonist	B2AR arrestin
O=C(NCc1cccnc1)NC1(C(F)(F)F)Oc2ccc(Cl)cc2O1 (stereo not given)	u	11.2µM*	-2.3%[46.1 µM]	0.2%
COc1ccc(NC(=S)N/N=C/c2cccn2Cc2ccc(F)cc2Cl)cc1	2.82µM*	0.794µM*	-34.7%	0.1%
Cc1cccc(C)c1NC(=S)N/N=C/c1ccccc1C(=O)O	-15.6%	u	-5.1%	-0.2%
COc1ccc(/C=N/NC(=O)C2C(=O)NCC2c2ccccc2)c(OC)c1 (stereo not given)	-4.0%	21.7%	-6.0%	-2.6%
COc1cc(/C=N\NC(=O)CNC(=O)C2COc3ccccc3O2)ccc1O (stereo not given)	3.4%	3.1%	6.1%	0.0%
O=C(NC(=S)NNC(=O)c1cc2ccccc2cc1O)c1ccco1	3.9%	u	-37.1%	-0.3%
C=CC1=C[C@@H](O)C2OC2C12OCCCO2 (stereo not given in full)	-6.1%[10 µM]	10.4%[10 µM]	x	x
CC(=O)Nc1ccc(/C=C2\Sc3ccccc3C2=O)cc1	1.6%	37.9%	7.2%	0.2%
CCCCCCCCCCCCCCCC(=O)OC(C)C	-5.2%	-16.7%[10 µM]	x	x
CC(C)CN1C(=O)/C(=C/c2cccs2)NC1=S	7.08µM*	5.01µM*	-5.8%[46.1 µM]	-0.4%
Cc1ccsc1-c1nc(-c2ccccc2)c(-c2ccccc2)[nH]1	u	3.98µM*	-29.7%[46.1 µM]	0.2%
C=CCNc1nc(SC)nc2ccsc12	4.0%[0.365 µM]	-22.1%	-1.2%[46.1 µM]	-0.2%
